Test in all cases: PBM; 200 nM protein, PBS
Holding throughout (conditions): dsDNA, one strand shown

The target of test [1] is SHOX (Homo sapiens, UniProt O15266 103-189).
Test [2] concerns the target SHOX (Homo sapiens, UniProt O15266 103-189, R173C).
The target of test [3] is CRX (Homo sapiens, UniProt O43186 26-111).
Test [4] deals with T1, VENTX (Homo sapiens, UniProt O95231 78-163, R121Q).
T1 sequence: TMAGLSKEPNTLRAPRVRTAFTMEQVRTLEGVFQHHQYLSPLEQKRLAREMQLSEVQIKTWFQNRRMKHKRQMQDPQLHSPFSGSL

Test [5] deals with T2, VENTX (Homo sapiens, UniProt O95231 78-163).
T2 sequence: T1 sequence with Q44R

For test [6], the target named is T3, VENTX (Homo sapiens, UniProt O95231 78-163, Y115F).
T3 sequence: T1 sequence with Y38F, Q44R

Test [7] deals with HOXA4 (Homo sapiens, UniProt Q00056 201-287, R217L).
Chain of HOXA4 (Homo sapiens, UniProt Q00056 201-287, R217L) (Q00056 201-287 R217L): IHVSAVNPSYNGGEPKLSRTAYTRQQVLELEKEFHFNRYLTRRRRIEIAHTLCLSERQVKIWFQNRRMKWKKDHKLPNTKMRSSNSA
Test [8] has as its target CRX (Homo sapiens, UniProt O43186 26-111, E42D).
In test [9] the target is CRX (Homo sapiens, UniProt O43186 26-111, R41L).
Chain of CRX (Homo sapiens, UniProt O43186 26-111, R41L) (O43186 26-111 R41L): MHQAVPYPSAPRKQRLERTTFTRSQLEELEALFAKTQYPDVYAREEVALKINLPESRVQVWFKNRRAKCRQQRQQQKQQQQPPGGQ
The target of test [10] is T4, SIX6 (Homo sapiens, UniProt O95475 114-200, L167I).
T4 sequence: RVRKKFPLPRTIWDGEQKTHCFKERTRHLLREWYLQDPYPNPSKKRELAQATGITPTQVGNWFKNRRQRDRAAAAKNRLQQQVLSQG

For test [11], the target named is T5, SIX6 (Homo sapiens, UniProt O95475 114-200, L143V).
T5 sequence: T4 sequence with L30V, I54L

The target of test [12] is T6, SIX6 (Homo sapiens, UniProt O95475 114-200, H141N).
T6 sequence: T4 sequence with H28N, I54L

In test [13] the target is T7, SIX6 (Homo sapiens, UniProt O95475 114-200, T165P).
T7 sequence: T4 sequence with T52P, I54L

Test [14] has as its target T8, SIX6 (Homo sapiens, UniProt O95475 114-200, L167M).
T8 sequence: T4 sequence with I54M

The target of test [15] is T9, SIX6 (Homo sapiens, UniProt O95475 114-200, L143M).
T9 sequence: T4 sequence with L30M, I54L

The target of test [16] is T10, SIX6 (Homo sapiens, UniProt O95475 114-200, L143I).
T10 sequence: T4 sequence with L30I, I54L

The target in test [17] is T11, SIX6 (Homo sapiens, UniProt O95475 114-200, T165G).
T11 sequence: T4 sequence with T52G, I54L

Test [18] deals with T12, SIX6 (Homo sapiens, UniProt O95475 114-200, T139Q).
T12 sequence: T4 sequence with T26Q, I54L

For test [19], the target named is T13, SIX6 (Homo sapiens, UniProt O95475 114-200, T165A).
T13 sequence: T4 sequence with T52A, I54L

For test [20], the target named is T14, SIX6 (Homo sapiens, UniProt O95475 114-200, L167V).
T14 sequence: T4 sequence with I54V

Test [21] deals with T15, SIX6 (Homo sapiens, UniProt O95475 114-200).
T15 sequence: T4 sequence with I54L

Test [22] concerns the target T16, SIX6 (Homo sapiens, UniProt O95475 114-200, T165I).
T16 sequence: T4 sequence with T52I, I54L

For test [23], the target named is HOXA4 (Homo sapiens, UniProt Q00056 201-287, W262R).
Chain of HOXA4 (Homo sapiens, UniProt Q00056 201-287, W262R) (Q00056 201-287 W262R): as the sequence (Q00056 201-287 R217L) above, with L17R, W62R counted along it
Test [24] has as its target PITX2 (Homo sapiens, UniProt Q99697 72-157).
Test [25] deals with HOXA4 (Homo sapiens, UniProt Q00056 201-287).
Chain of HOXA4 (Homo sapiens, UniProt Q00056 201-287) (Q00056 201-287): as the sequence (Q00056 201-287 R217L) above, with L17R counted along it

Numbering of substitutions follows the chain as printed.

Chain of CRX (Homo sapiens, UniProt O43186 26-111) (O43186 26-111): as the sequence (O43186 26-111 R41L) above, with L16R counted along it
Chain of CRX (Homo sapiens, UniProt O43186 26-111, E42D) (O43186 26-111 E42D): as the sequence (O43186 26-111 R41L) above, with L16R, E17D counted along it
Chain of SHOX (Homo sapiens, UniProt O15266 103-189, R173C) (O15266 103-189 R173C): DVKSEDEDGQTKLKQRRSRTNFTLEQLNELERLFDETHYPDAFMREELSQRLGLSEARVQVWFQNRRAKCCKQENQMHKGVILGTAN
Chain of SHOX (Homo sapiens, UniProt O15266 103-189) (O15266 103-189): as the sequence (O15266 103-189 R173C) above, with C71R counted along it

As to AGGGAAAC, the binding signal in [1] was 7.15 upbm affinity estimate (log intensity, higher = more binding, comparable within an allelic series); in [2], 7.22 upbm affinity estimate (log intensity, higher = more binding, comparable within an allelic series).

With CGAGCGCA, the binding signal in [1] is 7.22 upbm affinity estimate (log intensity, higher = more binding, comparable within an allelic series); in [2], 7.31 upbm affinity estimate (log intensity, higher = more binding, comparable within an allelic series).

Take CTCCGCCA: the binding signal in test [1] is 7.21 upbm affinity estimate (log intensity, higher = more binding, comparable within an allelic series); in [2], 7.21 upbm affinity estimate (log intensity, higher = more binding, comparable within an allelic series).

CCGTGGCC: the binding signal in test [1] is 7.18 upbm affinity estimate (log intensity, higher = more binding, comparable within an allelic series); in [2] it was 7.22 upbm affinity estimate (log intensity, higher = more binding, comparable within an allelic series).

With CCCAGCGA, the binding signal in [1] is 7.15 upbm affinity estimate (log intensity, higher = more binding, comparable within an allelic series); in test [2], 7.2 upbm affinity estimate (log intensity, higher = more binding, comparable within an allelic series).

As to AATTAGGC, the binding signal in test [1] was 11.6 upbm affinity estimate (log intensity, higher = more binding, comparable within an allelic series); in [2], 9.07 upbm affinity estimate (log intensity, higher = more binding, comparable within an allelic series).

For the sequence ACCCGGAC, the binding signal was 7.09 upbm affinity estimate (log intensity, higher = more binding, comparable within an allelic series) in test [1] and 7.17 upbm affinity estimate (log intensity, higher = more binding, comparable within an allelic series) in [2].

In the case of ACTAATCG, the binding signal is 12.1 upbm affinity estimate (log intensity, higher = more binding, comparable within an allelic series) in test [3]; 11.6 upbm affinity estimate (log intensity, higher = more binding, comparable within an allelic series) in test [4]; 12.6 upbm affinity estimate (log intensity, higher = more binding, comparable within an allelic series) in test [5]; 11.5 upbm affinity estimate (log intensity, higher = more binding, comparable within an allelic series) in [6]; 11.2 upbm affinity estimate (log intensity, higher = more binding, comparable within an allelic series) in test [7]; 11.9 upbm affinity estimate (log intensity, higher = more binding, comparable within an allelic series) in [8]. In addition, in test [9], the binding signal is 11.3 upbm affinity estimate (log intensity, higher = more binding, comparable within an allelic series).

TAACCTTA: in test [3], the binding signal was 9.78 upbm affinity estimate (log intensity, higher = more binding, comparable within an allelic series).

With GATTAATA, the binding signal in [3] was 12.7 upbm affinity estimate (log intensity, higher = more binding, comparable within an allelic series); in [4] it was 11.2 upbm affinity estimate (log intensity, higher = more binding, comparable within an allelic series); in test [5], 11.8 upbm affinity estimate (log intensity, higher = more binding, comparable within an allelic series); in test [6], 11 upbm affinity estimate (log intensity, higher = more binding, comparable within an allelic series); in test [8], 12.7 upbm affinity estimate (log intensity, higher = more binding, comparable within an allelic series).

For the sequence CTGGGGCA, the binding signal in [3] was 8.18 upbm affinity estimate (log intensity, higher = more binding, comparable within an allelic series); in test [4] it was 8.13 upbm affinity estimate (log intensity, higher = more binding, comparable within an allelic series); in [5], 8.21 upbm affinity estimate (log intensity, higher = more binding, comparable within an allelic series); in test [6], 8.17 upbm affinity estimate (log intensity, higher = more binding, comparable within an allelic series); in test [8] it was 8.24 upbm affinity estimate (log intensity, higher = more binding, comparable within an allelic series); in test [9], 8.28 upbm affinity estimate (log intensity, higher = more binding, comparable within an allelic series).

Consider ACGCAACG, for which the binding signal in test [3] is 8.38 upbm affinity estimate (log intensity, higher = more binding, comparable within an allelic series); in test [10], 9.07 upbm affinity estimate (log intensity, higher = more binding, comparable within an allelic series); in test [11], 9.09 upbm affinity estimate (log intensity, higher = more binding, comparable within an allelic series); in test [12], 9.09 upbm affinity estimate (log intensity, higher = more binding, comparable within an allelic series); in [13] it was 9.22 upbm affinity estimate (log intensity, higher = more binding, comparable within an allelic series); in test [14], 9.12 upbm affinity estimate (log intensity, higher = more binding, comparable within an allelic series). For the same sequence, the binding signal in [15] was 9.21 upbm affinity estimate (log intensity, higher = more binding, comparable within an allelic series); in test [16] it was 9.08 upbm affinity estimate (log intensity, higher = more binding, comparable within an allelic series); in test [17], 9.2 upbm affinity estimate (log intensity, higher = more binding, comparable within an allelic series); in test [18], 9.17 upbm affinity estimate (log intensity, higher = more binding, comparable within an allelic series); in test [8] it was 8.41 upbm affinity estimate (log intensity, higher = more binding, comparable within an allelic series); in test [19], 9.14 upbm affinity estimate (log intensity, higher = more binding, comparable within an allelic series). In addition, the binding signal in test [20] is 9.19 upbm affinity estimate (log intensity, higher = more binding, comparable within an allelic series); in [21], 9.12 upbm affinity estimate (log intensity, higher = more binding, comparable within an allelic series); in [22], 9.12 upbm affinity estimate (log intensity, higher = more binding, comparable within an allelic series); in test [9] it was 8.43 upbm affinity estimate (log intensity, higher = more binding, comparable within an allelic series).

As to GTGGATTA, the binding signal in [3] was 13.3 upbm affinity estimate (log intensity, higher = more binding, comparable within an allelic series); in [23], 10.2 upbm affinity estimate (log intensity, higher = more binding, comparable within an allelic series); in [8] it was 13.3 upbm affinity estimate (log intensity, higher = more binding, comparable within an allelic series); in test [24], 13.2 upbm affinity estimate (log intensity, higher = more binding, comparable within an allelic series); in [25] it was 10.8 upbm affinity estimate (log intensity, higher = more binding, comparable within an allelic series); in test [9], 13.1 upbm affinity estimate (log intensity, higher = more binding, comparable within an allelic series).

For the sequence AGGTGCCC, the binding signal in test [3] was 8.39 upbm affinity estimate (log intensity, higher = more binding, comparable within an allelic series); in test [10], 8.91 upbm affinity estimate (log intensity, higher = more binding, comparable within an allelic series); in test [11], 8.83 upbm affinity estimate (log intensity, higher = more binding, comparable within an allelic series); in test [12] it was 8.91 upbm affinity estimate (log intensity, higher = more binding, comparable within an allelic series); in test [13] it was 8.95 upbm affinity estimate (log intensity, higher = more binding, comparable within an allelic series); in test [14], 8.85 upbm affinity estimate (log intensity, higher = more binding, comparable within an allelic series). In addition, the binding signal is 8.84 upbm affinity estimate (log intensity, higher = more binding, comparable within an allelic series) in test [15]; 8.86 upbm affinity estimate (log intensity, higher = more binding, comparable within an allelic series) in [16]; 8.89 upbm affinity estimate (log intensity, higher = more binding, comparable within an allelic series) in [17]; 8.92 upbm affinity estimate (log intensity, higher = more binding, comparable within an allelic series) in test [18]; 8.38 upbm affinity estimate (log intensity, higher = more binding, comparable within an allelic series) in test [8]; 8.85 upbm affinity estimate (log intensity, higher = more binding, comparable within an allelic series) in [19]. Besides, the binding signal is 8.9 upbm affinity estimate (log intensity, higher = more binding, comparable within an allelic series) in test [20]; 8.78 upbm affinity estimate (log intensity, higher = more binding, comparable within an allelic series) in test [21]; 8.87 upbm affinity estimate (log intensity, higher = more binding, comparable within an allelic series) in [22]; 8.35 upbm affinity estimate (log intensity, higher = more binding, comparable within an allelic series) in test [9].

As to GAGGTACC, the binding signal in [3] is 8.08 upbm affinity estimate (log intensity, higher = more binding, comparable within an allelic series); in [4], 8.02 upbm affinity estimate (log intensity, higher = more binding, comparable within an allelic series); in test [5], 8.04 upbm affinity estimate (log intensity, higher = more binding, comparable within an allelic series); in test [6], 8.14 upbm affinity estimate (log intensity, higher = more binding, comparable within an allelic series); in test [8], 8.18 upbm affinity estimate (log intensity, higher = more binding, comparable within an allelic series); in test [9], 8.17 upbm affinity estimate (log intensity, higher = more binding, comparable within an allelic series).

(Values after publication PMC11006913.)
